The values that follow come from PubChem BioAssay (NCATS).

Results filed as inconclusive are left out. Active and inactive are the calls of the source. Calls follow the shape of the dose curve; as a rule, active = well fitted inhibition curve with a large enough effect; inconclusive = small, poorly fitted or top-dose-only effect; inactive = flat fitted curve, though single readings scatter.

Chain of Lysine-specific demethylase 5B (Homo sapiens) (Q9UGL1 whole entry, looked up): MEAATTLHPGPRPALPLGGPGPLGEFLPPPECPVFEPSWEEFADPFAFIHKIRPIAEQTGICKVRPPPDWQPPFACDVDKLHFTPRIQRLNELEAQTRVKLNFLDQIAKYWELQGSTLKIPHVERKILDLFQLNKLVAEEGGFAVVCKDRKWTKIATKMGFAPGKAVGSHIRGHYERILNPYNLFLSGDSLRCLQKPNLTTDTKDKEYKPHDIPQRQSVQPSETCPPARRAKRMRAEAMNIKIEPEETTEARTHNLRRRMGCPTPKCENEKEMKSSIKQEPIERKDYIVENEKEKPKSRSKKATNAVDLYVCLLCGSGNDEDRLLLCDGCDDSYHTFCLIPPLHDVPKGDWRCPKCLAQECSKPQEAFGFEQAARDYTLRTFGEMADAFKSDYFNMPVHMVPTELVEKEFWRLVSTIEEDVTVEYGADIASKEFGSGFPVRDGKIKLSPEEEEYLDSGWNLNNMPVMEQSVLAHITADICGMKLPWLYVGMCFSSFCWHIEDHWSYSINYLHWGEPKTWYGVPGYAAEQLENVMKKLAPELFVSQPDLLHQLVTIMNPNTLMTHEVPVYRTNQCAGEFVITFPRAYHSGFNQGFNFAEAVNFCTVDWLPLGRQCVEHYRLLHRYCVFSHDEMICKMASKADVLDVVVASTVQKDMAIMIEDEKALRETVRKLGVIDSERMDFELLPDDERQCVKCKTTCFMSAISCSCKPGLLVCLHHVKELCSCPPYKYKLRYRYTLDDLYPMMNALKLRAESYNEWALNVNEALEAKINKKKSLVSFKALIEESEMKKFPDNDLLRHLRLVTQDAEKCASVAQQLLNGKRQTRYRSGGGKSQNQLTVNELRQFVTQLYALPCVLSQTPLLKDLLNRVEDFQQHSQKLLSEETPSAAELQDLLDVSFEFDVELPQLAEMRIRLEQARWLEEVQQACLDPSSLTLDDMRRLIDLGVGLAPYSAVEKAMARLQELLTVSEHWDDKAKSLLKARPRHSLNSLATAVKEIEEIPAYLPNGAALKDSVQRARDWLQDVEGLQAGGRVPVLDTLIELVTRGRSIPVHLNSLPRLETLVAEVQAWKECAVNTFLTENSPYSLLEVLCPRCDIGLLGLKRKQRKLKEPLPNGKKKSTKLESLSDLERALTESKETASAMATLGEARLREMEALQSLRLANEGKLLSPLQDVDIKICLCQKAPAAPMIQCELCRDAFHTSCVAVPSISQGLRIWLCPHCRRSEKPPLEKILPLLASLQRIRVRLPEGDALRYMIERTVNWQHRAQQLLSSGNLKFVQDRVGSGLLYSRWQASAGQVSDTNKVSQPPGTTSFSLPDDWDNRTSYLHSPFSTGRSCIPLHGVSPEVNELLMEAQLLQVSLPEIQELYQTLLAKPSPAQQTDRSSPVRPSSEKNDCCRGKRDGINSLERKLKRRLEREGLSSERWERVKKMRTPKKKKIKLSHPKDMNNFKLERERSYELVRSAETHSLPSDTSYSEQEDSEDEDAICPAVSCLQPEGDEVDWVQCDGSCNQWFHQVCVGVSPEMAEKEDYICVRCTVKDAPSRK

The assay has as its target Lysine-specific demethylase 5B (Homo sapiens) (UniProt Q9UGL1). Briefly: Optimization screen for KDM5B Histone Demethylases FDH coupled qHTS against the LOPAC library (AID 1347166). Also: 0% is about no effect. The following applies: KDM5B demethylation, FDH-coupled NADH fluorescence (FDH is formaldehyde dehydrogenase); at 57.5 µM (top of the series). In short, it runs like this:
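KDM5BDeltaAP (200nM final) preincubated 10 min with compound, then 12.5uM H3K4Me3, 25uM a-ketoglutarate, ascorbate, Fe(II), NAD+ and FDH added; 50mM HEPES pH 7.5, 0.01% Tween-20. NADH fluorescence (340/450 nm) change over 30 min, room temperature.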
(In general: In qHTS, concentration-response curves come from the screen itself.)
Take `O=C(O)CCC(=O)N1CCCC1C(=O)O` (configuration not stated): the activity, negative = inhibition is -3.62% (inactive).
Take `CC(C)NC[C@H](O)COc1ccc(CC(N)=O)cc1`: the activity, negative = inhibition was -2.87% (inactive).
Regarding `Cn1ccnc1`, the activity, negative = inhibition is -0.951% (inactive).
Turning to `NOCC(=O)O`, the activity, negative = inhibition is -4.09% (inactive).
As to `COc1cc(N)c(Cl)cc1C(=O)OCCN1CCCCC1`, the activity, negative = inhibition is -18.2% (inactive).
For `CC(C)(C)NCC(O)COc1cccc2[nH]c(=O)[nH]c12` (configuration not stated), the activity, negative = inhibition is -6.87% (inactive).
The result for `CC(=O)N[C@@H](Cc1c[nH]c2ccccc12)C(=O)OCc1cc(C(F)(F)F)cc(C(F)(F)F)c1` reads -9.61% (inactive).
With `NC(=O)c1ccccc1`, the activity, negative = inhibition is 0.361% (inactive).
On to `COc1ccc2c(c1)CCC1C2CC[C@@]2(C)C1CC[C@@H]2NCCCCCCN1C(=O)C=CC1=O` (some centres not stated), for which the activity, negative = inhibition was -20.3% (inactive).
The result for `COc1ccc2c(c1)c(CC(=O)O)c(C)n2C(=O)c1ccccc1` reads 5.12% (inactive).
The result for `N#Cc1cc2nc(O)c(O)nc2cc1[N+](=O)[O-]` reads -14.6% (inactive); that for `O=C(O)/C(=C/c1c(C(=O)O)[nH]c2cc(Cl)cc(Cl)c12)c1ccccc1`, -2.54% (inactive); that for `CC(C)(C)c1cc(/C=C(\C#N)C(N)=S)cc(C(C)(C)C)c1O`, -26.1% (inactive).
For `O=C1Cc2c([nH]c3ccc(Br)cc23)-c2ccccc2N1` the value was -26.8% (inactive).
For `COc1ccc(CCn2nnnc2C2(c3ccc(C)cc3)CC2)cc1`, the activity, negative = inhibition was -4.62% (inactive).
For `Cc1nc2n(c(=O)c1CCN1CCC(c3noc4cc(F)ccc34)CC1)CCCC2O` (configuration not stated) the value was -13.2% (inactive); for `CNCCNS(=O)(=O)c1cccc2cnccc12`, -11.7% (inactive).
